Pf growth 48h – Primary qHTS for delayed death inhibitors of the malarial parasite plastid, 48 hour incubation; P. falciparum luciferase growth in erythrocytes, 48 h; Potency, µM (doses to about 28.7 µM), inactives show at the highest dose activity change, negative = inhibition, hits mostly inhibitors; 5.9% of 310,000 active; also: potency is read from the fitted curve at half-maximal effect; % is scaled to controls: 0 for no effect and ±100 for the full control effect
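Growth was read as firefly luciferase luminescence after a 48 h, 37 C, 5% CO2 exposure of compounds to reporter-bearing P. falciparum cultures (0.1% parasitemia, 2% hematocrit final) in Albumax-supplemented RPMI 1640.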
Pf growth 96h – Primary qHTS for delayed death inhibitors of the malarial parasite plastid, 96 hour incubation; Potency, µM (titrated, usually from 28.7 µM), for the others: top-dose activity change, negative = inhibition, usual class: inhibitors; AID 504834, 2011; 6.9% of 320,000 active; P. falciparum luciferase reporter growth, 96 h; also: potency is read from the fitted curve at half-maximal effect; % is scaled to controls: 0 for no effect and ±100 for the full control effect
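Erythrocytes infected with luciferase-expressing P. falciparum were dispensed at 2% hematocrit and 0.05% parasitemia (final), then incubated with compounds 96 hours at 37 C in 5% CO2. Luminescence after detection reagent addition reported growth.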
SARS PLpro yeast – qHTS of Yeast-based Assay for SARS-CoV PLP. S. cerevisiae expressing SARS-CoV PLpro, growth rescue. Potency, µM (top dose mostly 32.9 µM), for inactives: top-dose activity, positive = growth rescue, usual class: activators. 0.19% of 330,000 active. AID 485353, 2010; calls by dose curve; also: potency is read from the fitted curve at half-maximal effect; 0% is about no effect; nearly all actives have a fitted effect of over 55% in size
Shiga inhibitor – A qHTS for Small Molecule Inhibitors of Shiga Toxin | Vero cells, Shiga toxin protein synthesis inhibition reporter | inhibition, % at 38.7 µM | 9.2% of 290,000 active; in the data active = inhibition mostly above about 28%, no sharp cut-off; inactive = mostly below about 43%; also: 0% is about no effect
AMA1-RON2 inh – qHTS for Inhibitors of AMA1-RON; Towards Development of Antimalarial Drug Lead: Primary Screen | Potency, µM (highest dose often 58.2 µM), for inactives: at the highest dose activity change, negative = inhibition, most hits filed as inhibitors | Plasmodium falciparum AMA1 (3D7) - RON2 peptide interaction | 0.2% of 360,000 active | AlphaScreen AMA1-biotinylated RON2 peptide binding;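 also: potency is read from the fitted curve at half-maximal effect; 0% = vehicle wells and -100% = peptide control; nearly all actives have a fitted effect of over 45% in size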
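AMA1 (3D7) with his tag at 25 nM final met compounds first, then biotinylated RON2 peptide at 25 nM; detection used donor plus acceptor beads, 10 µg/mL apiece, read by AlphaScreen after 30 min at room temperature.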
Cycloheximide cs – Cycloheximide Counterscreen for Small Molecule Inhibitors of Shiga Toxin | cell reporter, cycloheximide protein synthesis inhibition counterscreen | max response, % | 12% of 300,000 active | AID 2314, 2010; in the data active = max response mostly above about 13%, no sharp cut-off; inactive = mostly below about 14%; also: read at 38.3 µM for the half of the compounds with a filed dose; 0% is about no effect
Starred values were filed as active, the others as inactive. A selection: hits, their analogues and other compounds. The true share with any hit is near 19%. Unless noted, calls follow the shape of the dose curve; as a rule, active = well fitted curve in the direction sought with a large enough effect; inconclusive = small, poorly fitted or top-dose-only effect, or another doubt; inactive = no such curve, though single readings can be large; an effect the other way counts as inactive or inconclusive.

How did CCNS(=O)(=O)c1ccc(NC(=O)c2ccc(Cn3cc([N+](=O)[O-])cn3)o2)cc1 do in these assays?
Pf growth 48h: inconclusive; Pf growth 96h: inconclusive; SARS PLpro yeast: 0%; Shiga inhibitor: 23; AMA1-RON2 inh: -2%; Cycloheximide cs: 5

What do the screens show for `Nc1cccc(C(=O)N/N=C/c2ccsc2)c1`?
Pf growth 48h: 102%; Pf growth 96h: 65%; SARS PLpro yeast: -2%; Shiga inhibitor: 54*; AMA1-RON2 inh: 0%; Cycloheximide cs: 33*

Results for CC(=O)c1ccc(N2CCN(C(=O)c3cccc(Oc4ccccc4)c3)CC2)cc1 ?
Pf growth 48h: -28%; Pf growth 96h: inconclusive; SARS PLpro yeast: 0%; Shiga inhibitor: 35; AMA1-RON2 inh: -28%; Cycloheximide cs: 35*

What do the screens show for `O=C(Cn1ccsc1=NC(=O)C(F)(F)F)c1ccccc1`?
Pf growth 48h: 153%; Pf growth 96h: 89%; SARS PLpro yeast: 5%; Shiga inhibitor: 71; AMA1-RON2 inh: 0%; Cycloheximide cs: 30*

Results for Cc1ccc(C(=O)NCCN2CCOCC2)cc1 ?
Pf growth 48h: 27%; Pf growth 96h: 33%; SARS PLpro yeast: 2%; Shiga inhibitor: 20; AMA1-RON2 inh: 4%; Cycloheximide cs: 13*

What do the screens show for `O=c1[nH]c(CSc2nnc(NCCCN3CCOCC3)s2)nc2cc(Cl)ccc12`?
Pf growth 48h: 27%; Pf growth 96h: inconclusive; SARS PLpro yeast: 6%; Shiga inhibitor: -12; AMA1-RON2 inh: 5%; Cycloheximide cs: -5

Results for CC(C)(C)OC[C@H](NC(=O)c1[nH]cnc1C(=O)Nc1ccccc1F)C(=O)OC(C)(C)C ?
AMA1-RON2 inh: 107%

What do the screens show for `Cc1cc(/C=C(\C#N)C(=O)NCc2ccco2)c(C)n1C1CCCC1`?
Pf growth 48h: 17%; SARS PLpro yeast: -20%; Shiga inhibitor: 85*; AMA1-RON2 inh: inconclusive; Cycloheximide cs: 51*

How did COc1ccc(OC)c(-n2c(-c3ccc(S(C)(=O)=O)cc3)cc(C=O)c2C)c1 do in these assays?
Pf growth 48h: 12µM*; Pf growth 96h: inconclusive; SARS PLpro yeast: 1%; Shiga inhibitor: 16; AMA1-RON2 inh: -7%; Cycloheximide cs: 2

Results for Cc1cc(-c2ccc(C)c(S(=O)(=O)NCCc3ccco3)c2)on1 ?
Pf growth 48h: 5%; Pf growth 96h: inconclusive; SARS PLpro yeast: inconclusive; Shiga inhibitor: 12; AMA1-RON2 inh: -6%; Cycloheximide cs: -3

What do the screens show for `Cc1cccc(-c2nc3c(c(=O)c4ccccc4n3C)c(=O)n2-c2ccccc2)c1`?
Pf growth 48h: 1.7µM*; Pf growth 96h: 1.7µM*; SARS PLpro yeast: 1%; Shiga inhibitor: 14; AMA1-RON2 inh: -15%; Cycloheximide cs: -1

What do the screens show for `O=C(/C=C/c1ccc(F)cc1)NC(=S)Nc1ccccc1C(=O)NC1CCCCC1`?
Pf growth 48h: 0%; Pf growth 96h: -1%; SARS PLpro yeast: 3%; Shiga inhibitor: -3; AMA1-RON2 inh: 26%; Cycloheximide cs: 1

How did COc1ccc(/C=N/n2cnnc2)cc1COc1ccccn1 do in these assays?
Pf growth 48h: -3%; Pf growth 96h: 2.1µM*; SARS PLpro yeast: 3%; Shiga inhibitor: 13; AMA1-RON2 inh: -9%; Cycloheximide cs: -2

How did C[C@@H]1Cc2c(O)c(O)cc(O)c2C(=O)O1 do in these assays?
Pf growth 48h: inconclusive; Pf growth 96h: 27%; SARS PLpro yeast: -1%; Shiga inhibitor: -7; AMA1-RON2 inh: inconclusive; Cycloheximide cs: 3

Results for COc1cccc(OC)c1C(=O)NC(=S)N1CCCCC1c1cccnc1 (centres undefined) ?
Pf growth 48h: inconclusive; Pf growth 96h: inconclusive; SARS PLpro yeast: 1%; Shiga inhibitor: 4; AMA1-RON2 inh: 20%; Cycloheximide cs: 1

What do the screens show for `C=CCOc1ccc(/C=C2/C(=N)N3N=C(CC(=O)N4CCCC4)SC3=NC2=O)cc1OC`?
Pf growth 48h: 13%; Pf growth 96h: 24%; SARS PLpro yeast: -10%; Shiga inhibitor: -2; AMA1-RON2 inh: 35%; Cycloheximide cs: -4

What do the screens show for `CN(CC1CCOCC1)C(=O)CC1C(=O)NCCN1Cc1cccc(F)c1` (centres undefined)?
Pf growth 48h: inconclusive; Pf growth 96h: 84%; SARS PLpro yeast: 5%; Shiga inhibitor: 21; AMA1-RON2 inh: 19%; Cycloheximide cs: 4

How did CCS(=O)(=O)N1CCC(C(=O)NCc2ccco2)CC1 do in these assays?
Pf growth 48h: 1%; Pf growth 96h: -153%; SARS PLpro yeast: -1%; Shiga inhibitor: -13; AMA1-RON2 inh: -2%; Cycloheximide cs: -3

What do the screens show for `c1ccc(-c2cc(-c3ccc(N4CCOCC4)cc3)nc3ccccc23)cc1`?
Pf growth 48h: inconclusive; Pf growth 96h: 13µM*; SARS PLpro yeast: -10%; Shiga inhibitor: -9; AMA1-RON2 inh: 8%; Cycloheximide cs: 14*

How did CCc1nc(-c2ccc(C)nc2OC)no1 do in these assays?
Pf growth 48h: 4%; Pf growth 96h: -14%; SARS PLpro yeast: 0%; Shiga inhibitor: -1; AMA1-RON2 inh: -15%; Cycloheximide cs: 8

What do the screens show for `C=CCc1c(C)nc(-c2ccccc2)nc1N/N=C/c1ccncc1`?
Pf growth 48h: inconclusive; Pf growth 96h: inconclusive; SARS PLpro yeast: -13%; Shiga inhibitor: 30; AMA1-RON2 inh: 44%; Cycloheximide cs: 23*

How did Cc1c(C)n(Cc2ccccc2)c2ncnc(NCCCN(C)C)c12 do in these assays?
Pf growth 48h: 0%; Pf growth 96h: -26%; SARS PLpro yeast: 0%; Shiga inhibitor: -6; AMA1-RON2 inh: -14%; Cycloheximide cs: 0

Results for COc1cc(OC)cc(C(=O)OCC(=O)N(C)c2ccccc2)c1 ?
Pf growth 48h: 8%; Pf growth 96h: 24%; SARS PLpro yeast: -2%; Shiga inhibitor: -4; AMA1-RON2 inh: 18%; Cycloheximide cs: -2

How did O=C(c1ccc(Cl)s1)N1CCN(c2ncccn2)CC1 do in these assays?
Pf growth 48h: 31%; Pf growth 96h: -21%; SARS PLpro yeast: 1%; Shiga inhibitor: -7; AMA1-RON2 inh: 14%; Cycloheximide cs: 1

What do the screens show for `O=C(CSc1ccccc1C(=O)O)c1ccc(Cl)cc1`?
Pf growth 48h: 64%; Pf growth 96h: 34%; SARS PLpro yeast: 1%; Shiga inhibitor: 65*; AMA1-RON2 inh: 5%; Cycloheximide cs: 30*

How did O=C(CSc1nnc(SCc2cccc3ccccc23)s1)N=Nc1c(O)[nH]c2ccccc12 do in these assays?
Pf growth 48h: 12%; Pf growth 96h: -26%; SARS PLpro yeast: 6%; Shiga inhibitor: -16; Cycloheximide cs: -8

Results for O=C(Cc1ccccc1)Nc1cc2c(cc1Cl)OCCCO2 ?
Pf growth 48h: 67%; Pf growth 96h: 113%; SARS PLpro yeast: -1%; Shiga inhibitor: 75*; AMA1-RON2 inh: 0%; Cycloheximide cs: 59*

How did Cc1cc(/C=C2/SC(=S)N(c3ccc([N+](=O)[O-])cc3)C2=O)c(C)n1-c1cccnc1 do in these assays?
Pf growth 48h: 13µM*; Pf growth 96h: 16%; SARS PLpro yeast: -3%; Shiga inhibitor: -2; AMA1-RON2 inh: -10%; Cycloheximide cs: -2
